According to the supplement of paper PMC10600219:
Values joined by “and” are separate entries in the source; they are usually repeats but may differ in a detail not shown here. Equal entries are not always repeated. Structures can show the parent of a compound that is named as a salt. Over roughly 2,800 compounds, “cell viability relative to vehicle” has its median near 1.1; the lowest 2% begin near 0.19. This excerpt belongs to a sample that is enriched for the lowest values.

test system: NCI-H2228 parental; assay: cell viability relative to vehicle (fraction of vehicle); NCI-H2228 is an ALK-positive lung cancer line and DTP means drug-tolerant persister; higher = less growth inhibition; settings: 100 nM; treatment time 6 days
Procedure, shortened: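 Each value is viability relative to vehicle-treated cells, measured as ATP with the CellTiter-Glo 3D Cell Viability Assay. Parental NCI-H2228 cells and drug-tolerant persisters (1000 nM targeted drug, 13 days) in 384-well plates received the 3114-agent TargetMol anti-cancer compound library at 100 nM, or DMSO, and were read 6 days later.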

SMILES	cell viability
Cn1cc(CNCC2CCN(c3ncc(C(=O)NO)cn3)CC2)c2ccccc21 [Quisinostat]	0.159
CN1CCc2c(c3ccccc3n2Cc2ccc(C(=O)NO)cc2)C1 [Tubastatin A HCl]	1.02
Cn1cc(C[C@@H](N)C(=O)O)c2ccccc21 [Indoximod]	1.11
CCCN1CCN(c2ccc(C(=O)NC3(C(=O)NCC#N)CCCCC3)cc2)CC1 [Balicatib]	1.07
CC(C)=CCC[C@](C)(O)[C@H]1CC[C@]2(C)[C@@H]1[C@H](O)C[C@@H]1[C@@]3(C)CC[C@H](O)C(C)(C)[C@@H]3[C@@H](O[C@@H]3O[C@H](CO)[C@@H](O)[C@H](O)[C@H]3O[C@@H]3O[C@@H](C)[C@H](O)[C@@H](O)[C@H]3O)C[C@]12C [Ginsenoside Rg2]	1.15
CCCCCCCCOC(=O)c1cc(O)c(O)c(O)c1 [Octyl gallate]	1.03
CC[C@@](C)(Nc1ccnc(-c2c[nH]c3ncccc23)n1)C(=O)NCC(F)(F)F [Decernotinib]	1.12
O=C(Nc1cccc(Cl)c1)Nc1ncc(CCNc2ncnc3ccsc23)s1 [SNS-314 Mesylate]	0.126
COc1cc2ncnc(Nc3cccc(Cl)c3)c2cc1OC	0.877
COc1cc(/C=C/C(=O)OC[C@H]2O[C@H](O[C@]3(CO)O[C@H](CO)[C@@H](O)[C@@H]3OC(=O)/C=C/c3cc(OC)c(O)c(OC)c3)[C@H](O)[C@@H](O)[C@@H]2O)cc(OC)c1O [3,6'-Disinapoyl sucrose]	0.963
Fc1ccc(-n2cc(CCCCN3CCC4(CC3)OCc3ccccc34)c3ccccc32)cc1 [Siramesine hydrochloride]	1.13
COc1cccc(-c2cc(F)ccc2[C@H]2Cc3nc(N)nc(C)c3C(=O)N2)n1	0.171
COc1ccc(-c2cc3c(C)nc(N)nc3n([C@H]3CC[C@H](OCCO)CC3)c2=O)cn1	0.485
Oc1ccc(-c2cc(=S)ss2)cc1 [Desmethylanethol trithione]	1.03
Cc1cc(C#N)c(N)s1 [2-Amino-5-methyl-3-thiophenecarbonitrile]	0.811
COCCNc1cc(NC(=O)N2CCCc3cc(CN4CCN(C)CC4=O)c(C=O)nc32)ncc1C#N [Roblitinib]	1.13
COc1ccc2[nH]c(C(=O)c3ccccc3)cc2c1	0.197
O=C(CCCCCCNC(=O)c1cnc(N(c2ccccc2)c2ccccc2Cl)nc1)NO [Citarinostat]	1.03
CC(C)c1cc(-c2n[nH]c(=O)n2-c2ccc3c(ccn3C)c2)c(O)cc1O [Ganetespib]	0.118
CCc1c2c(nc3ccc(OC(=O)N4CCC(N5CCCCC5)CC4)cc13)-c1cc3c(c(=O)n1C2)COC(=O)[C@]3(O)CC [Irinotecan hydrochloride trihydrate]	1.11
CCc1c2c(nc3ccc(O)cc13)-c1cc3c(c(=O)n1C2)COC(=O)[C@]3(O)CC	0.0693

SMILES	cell viability
CC[C@@]1(O)C(=O)OCc2c1cc1n(c2=O)Cc2cc3cc(O)ccc3nc2-1 [10-Hydroxycamptothecin]	0.0838
CC[C@@]1(O)C(=O)OCc2c1cc1n(c2=O)Cc2cc3c(CN(C)C)c(O)ccc3nc2-1 [Topotecan hydrochloride]	0.0837
CC[C@@]1(O)C(=O)OCc2c1cc1n(c2=O)Cc2cc3cc(O)ccc3nc2-1 [Hydroxy Camptothecine]	0.0691
CCc1c2c(nc3ccc(OC(=O)N4CCC(N5CCCCC5)CC4)cc13)-c1cc3c(c(=O)n1C2)COC(=O)[C@]3(O)CC [Irinotecan]	0.939
CC(C)C(C(=O)O)N1C(=O)C(=Cc2ccc(Br)cc2)SC1=S (stereo unspecified)	1.04
COc1ccc(-c2oc3cc(O)cc(O)c3c(=O)c2O)cc1 [kaempferide]	1.13
OC[C@H]1O[C@@H](Oc2cc(O)cc(/C=C/c3ccc(O[C@@H]4O[C@H](CO)[C@@H](O)[C@H](O)[C@H]4O)cc3O)c2)[C@H](O)[C@@H](O)[C@@H]1O [Mulberroside A]	1.07
N[C@@H](CO)C(=O)O [serine]	1.06
COc1ccc(C(=C2C(=O)Nc3ccccc32)c2ccc(OC)cc2)cc1	1.05
C/C(=N\NC(=S)N1CCC1)c1ccccn1	0.136
CN(C)C(=S)NN=C(c1ccccn1)c1ccccn1	0.212
S=C(N/N=C1/CCCc2cccnc21)N1CCN(c2ccccn2)CC1	1.09
COc1cc(OC)cc(C(=O)Nc2ccc(Cl)c(-c3nc4ccc(N(C)C)cc4[nH]3)c2)c1 [HhAntag]	1.03
NC(=O)c1ccc(OCCCN2CC3CCCC3C2)cc1 (stereo unspecified)	1.17
COc1c(Nc2ncc(Cl)c(N[C@H]3[C@@H](C(N)=O)[C@@H]4C=C[C@H]3C4)n2)ccc2c1CC[C@@H](N1CCOCC1)CC2	0.799
Cc1[nH]c2ccccc2c1CCNC(=O)c1cccs1	1.06
CN(C)Cc1ccc(S(=O)(=O)n2ccc(/C=C/C(=O)NO)c2)cc1 [Resminostat hydrochloride]	1.02
Cc1[nH]c2ccccc2c1CCNCc1ccc(/C=C/C(=O)NO)cc1 [Panobinostat]	0.094
CC(C)c1cc2c(c(O)c1O)[C@@]13CCCC(C)(C)[C@@H]1C[C@@H]2OC3=O [Carnosol]	1.04
O=C1C=C2C=C[C@@H](O)[C@H](O)[C@H]2O1 [griffonilide]	1.11
N=C(NCCCCCCNC(=N)NC(=N)Nc1ccc(Cl)cc1)NC(=N)Nc1ccc(Cl)cc1 [Chlorhexidine]	1.08

SMILES	cell viability
N=C(NCCCCCCNC(=N)NC(=N)Nc1ccc(Cl)cc1)NC(=N)Nc1ccc(Cl)cc1 [Chlorhexidine hydrochloride]	0.965
N#CN=C(NCCCCCCOc1ccc(Cl)cc1)Nc1ccncc1	0.0557
CN1CCN(C(=O)C2C(C(=O)O)[C@H]3CC[C@@H]2O3)CC1 (stereo partly specified)	0.955
O=C1CSc2ccccc2N1Cc1cccc(C(F)(F)F)c1	1.04
OC[C@@H](O)[C@@H](O)[C@@H](O)[C@@H](O)CO [Allitol]	1.13
Cn1cc(-c2nc(N[C@@H]3CCCC[C@@H]3N)c(F)c3c2C(=O)NC3)cn1 [TAK-659 hydrochloride]	1.01
Nc1nc(Cl)nc2c1ncn2[C@H]1C[C@H](O)[C@@H](CO)O1 [Cladribine]	0.201
Nc1nc(F)nc2c1ncn2[C@@H]1O[C@H](CO)[C@@H](O)[C@@H]1O [Fludarabine]	1.12
Nc1nc(Cl)nc2c1ncn2[C@@H]1O[C@H](CO)[C@@H](O)[C@@H]1F [Clofarabine]	0.151
NS(=O)(=O)Oc1ccc2c3c(c(=O)oc2c1)CCCCC3 [Irosustat]	1.04
O=C(O)c1ccc(S(=O)(=O)NC2CCCCC2)cc1	0.986 and 1.12
C[C@@H](Oc1cc(-n2cnc3ccc(CN4CCN(C)CC4)cc32)sc1C(N)=O)c1ccccc1C(F)(F)F	0.156
CC(C)c1cc(C(=O)N2Cc3ccc(CN4CCN(C)CC4)cc3C2)c(O)cc1O [Onalespib]	0.29
COc1ccc(CC(C)(C)NC[C@H](O)c2cc(O)cc3c2OCC(=O)N3)cc1 [Olodaterol]	0.923
Cc1ccc(/C=C2\CNC/C(=C\c3ccc(C)cc3)C2=O)cc1	1.06
c1ccc(CNc2ccccc2)cc1 [N-Phenylbenzylamine]	1.16
Cc1cc(O)c(-c2ccc(C(C)CN)cc2)c2c1[nH]c(=O)c1sccc12 (stereo unspecified)	0.116
COC(=O)c1ccc(O)c(OC)c1 [Methyl Vanillate]	1.18
Cn1c(=O)n(-c2ccc(C(C)(C)C#N)cc2)c2c3cc(-c4cnc5ccccc5c4)ccc3ncc21 [Dactolisib]	0.258
COc1ccc(-c2ccc3ncc4c(c3c2)n(-c2ccc(N3CCNCC3)c(C(F)(F)F)c2)c(=O)n4C)cn1	0.172
CCC(=O)N1CCN(c2ccc(-n3c(=O)ccc4cnc5ccc(-c6cnc7ccccc7c6)cc5c43)cc2C(F)(F)F)CC1 [Torin 1]	0.306

SMILES	cell viability
NC(=O)c1ccc2nc(-c3ccc(Oc4ccc(Cl)cc4)cc3)[nH]c2c1	0.996
Nc1ccc(Cl)cc1C(=O)O [2-Amino-5-chlorobenzoic acid]	1.16
Cc1cc(Nc2cc(N3CCN(C)CC3)nc(/C=C/c3ccccc3)n2)n[nH]1	0.803
Cc1nc(Nc2ncc(C(=O)Nc3c(C)cccc3Cl)s2)cc(N2CCN(CCO)CC2)n1 [Dasatinib]	0.872
Cc1nc(Nc2ncc(C(=O)Nc3c(C)cccc3Cl)s2)cc(N2CCN(CCO)CC2)n1 [Dasatinib monohydrate]	0.77
Cc1cc(Nc2cc(N3CCN(C)CC3)nc(Sc3ccc(NC(=O)C4CC4)cc3)n2)n[nH]1 [Tozasertib]	0.158
O=C(O)c1ccc(CN2C[C@@H]3C[C@H]2CN3Cc2ccc(Oc3ccc(-c4ncco4)cc3)cc2)cc1 [Acebilustat]	1.05
CN1C(=O)C(C)(C)Oc2c(-c3cn(C)c(=O)c4[nH]ccc34)cc(S(C)(=O)=O)cc21	0.935
C(=N\NC1=NCCN1)/c1c2ccccc2c(/C=N/NC2=NCCN2)c2ccccc12 [Bisantrene]	1.01
CC(C)=CCc1cc(-c2coc3cc(O)ccc3c2=O)ccc1O [Neobavaisoflavone]	1.17
CC(=O)NCCC(=O)O	0.856
COc1cc(/C=C2/SC(=S)NC2=O)ccc1OCC(=O)O	1.1
COc1cc(C(=O)N2CCC(N3CCN(C)CC3)CC2)ccc1Nc1ncc2c(n1)N(C)c1ccccc1C(=O)N2C	1.11
CC[C@@H]1C(=O)N(C)c2cnc(Nc3ccc(C(=O)N[C@H]4CC[C@H](N5CCN(CC6CC6)CC5)CC4)cc3OC)nc2N1C(C)C [Volasertib]	0.192
CCOc1cc(C(=O)N2CCC(N3CCN(C)CC3)CC2)ccc1Nc1ncc2c(n1)N(C1CCCC1)c1ccccc1C(=O)N2C	1.23
CCOc1cc(N2CCC(O)CC2)ccc1Nc1ncc2c(n1)N(C1CCCC1)CCC(=O)N2C	1.15
CC[C@@H]1C(=O)N(C)c2cnc(Nc3ccc(C(=O)NC4CCN(C)CC4)cc3OC)nc2N1C1CCCC1	0.167
COc1cc(C(=O)NC2CCN(C)CC2)ccc1Nc1ncc2c(n1)N(C1CCCC1)CC(F)(F)C(=O)N2C	0.171
